# A number with no mark means an inactive call. Results filed as inconclusive are left out. Entries that show only a call come without a potency. Calls of active or inactive are those of the source. Unless noted, calls follow the shape of the dose curve; as a rule, active = well fitted curve in the direction sought with a large enough effect in the repeat runs; inconclusive = weak or mixed curves; inactive = no such curve, though single readings can be large; an effect the other way counts as inactive or inconclusive.
# Assays:
# [1] = qHTS assay to identify small molecule agonists of the estrogen receptor alpha (ER-alpha) signaling pathway in the presence of an antagonist - cell viability counter screen (AID 1259386); also: series mostly up to about 92 µM; nearly all actives have a fitted effect of over 30% in size
# How it was run: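 Compounds tested at 15 concentrations for 22 h at 37C alongside 10.0nM (final) ICI-182,780 antagonist, in VM7Luc4E2 cells grown in phenol red-free, charcoal-stripped medium. Viability read by CellTiter-Fluor fluorescence after 1 h reagent incubation.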
# [2] = biological target: Progesterone receptor (Homo sapiens) (UniProt P06401); assay: qHTS assay to identify small molecule agonists of the progesterone receptor (PR) signaling pathway (AID 1346784; calls by dose curve; also: nearly all actives have a fitted effect of over 30% in size)
# How it was run: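 HEK 293T PR-UAS-bla reporter cells, 2% charcoal-stripped FBS; 6 hr settle at 37C/5% CO2, compound (DMSO) 16 hr, LiveBLAzer B/G FRET substrate 2 hr RT, fluorescence intensity read.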
# [3] = biological target: Progesterone receptor (Homo sapiens) (UniProt P06401); assay: qHTS assay to identify small molecule antagonists of the progesterone receptor (PR) signaling pathway (AID 1346795; active = well fitted inhibition curve with a large enough effect in the signal ratio in the repeat runs, not every such curve was filed as active; the % refers to the signal ratio)
# How it was run: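 Beta-lactamase reporter, HEK293T PR-UAS-bla line; 2% charcoal-stripped FBS; 6 hr pre-incubation, 37C/5% CO2. Compound + R5020 1 nM final, 16 hr. LiveBLAzer B/G FRET substrate, 2 hr RT; fluorescence intensity read.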
# [4] = qHTS assay to identify small molecule antagonists of the progesterone receptor (PR) signaling pathway - cell viability counter screen (AID 1346798); also: series mostly up to about 92 µM; nearly all actives have a fitted effect of over 50% in size
# How it was run: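 Luminescence readout (CellTiter-Glo, 30 min, RT) of viability in PR-UAS-bla HEK293T cells exposed to compound and R5020 agonist for 16 hr at 37C, 5% CO2; run in the same wells as the beta-lactamase reporter read.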
# [5] = qHTS assay to identify small molecule agonists of the progesterone receptor (PR) signaling pathway - cell viability counter screen (AID 1346799; calls by dose curve; also: nearly all actives have a fitted effect of over 45% in size)
# How it was run: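 HEK293T PR-UAS-bla, 3,000 cells/well, 2% charcoal-stripped FBS; 6 h settle, compound 16 h at 37C/5% CO2; LiveBLAzer 2 h RT, then CellTiter-Glo 30 min RT, luminescence read.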
# [6] = qHTS assay to identify small molecule antagonists of the TGF-beta/Smad signaling pathway - cell viability counter screen (AID 1346824); also: nearly all actives have a fitted effect of over 50% in size
# How it was run: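 SBE-bla HEK 293T cells, incubated overnight, then compound plus 0.25 ng/mL TGF-beta1 (stock added) for 5 hr at 37 C. Viability was read in the same wells by CellTiter-Glo luminescence after 30 min at room temperature.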
# [7] = qHTS assay to identify small molecule agonists of the TGF-beta/Smad signaling pathway - cell viability counter screen (AID 1346829); also: top concentration of the series differs between compounds; nearly all actives have a fitted effect of over 45% in size
# How it was run: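 Tox21 qHTS format: SBE-bla HEK 293T cells treated with DMSO-dissolved compounds for 5 hr; CellTiter-Glo luminescence after 30 min at room temperature.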
# [8] = qHTS assay to identify small molecule agonists of the TGF-beta/Smad signaling pathway (AID 1346859; active = well fitted activation curve with a large enough effect in the signal ratio in the repeat runs, not every such curve was filed as active; the % refers to the signal ratio; also: series mostly up to about 77 µM)
# How it was run: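 Read-out: fluorescence at 460 and 530 nm (405 nm excitation) after a 2 hr room-temperature incubation with beta-lactamase FRET substrate. SBE-bla HEK 293T cells had been treated with test compounds for 5 hr at 37 C.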
# [9] = biological target: Thyrotropin-releasing hormone receptor (Homo sapiens) (UniProt P34981); assay: qHTS assay to identify small molecule antagonists of the thyrotropin-releasing hormone receptor (TRHR) signaling pathway (AID 1346877; active = well fitted inhibition curve with a large enough effect in the repeat runs, not every such curve was filed as active; also: series mostly up to about 51 µM)
# How it was run: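 Antagonist mode: after a 5 min room-temperature compound exposure, cells were stimulated with 1 nM (final) TRH. Dye-loaded TRHR-HEK293 cells were used, and calcium-dependent fluorescence was followed for 3 min, with 15-point titrations run in triplicate.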
# [10] = biological target: Thyrotropin-releasing hormone receptor (Homo sapiens) (UniProt P34981); assay: qHTS assay to identify small molecule agonists of the thyrotropin-releasing hormone receptor (TRHR) signaling pathway (AID 1346891; calls by dose curve;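 also: HEK293 cells expressing TRHR with calcium dye readout; series mostly up to about 58 µM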)
# How it was run: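 HEK293/TRHR cells, 1500 per well, 18 h 37 °C; Ca dye 2 h 37 °C; pin-tool compound addition (agonist mode); kinetic fluorescence 3 min, 1 s reads; 15 concentrations, triplicate.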
# [11] = Human pregnane X receptor (PXR) small molecule agonists, qHTS cell viability counter screen (AID 1346977); also: nearly all actives have a fitted effect of over 50% in size
# How it was run: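 Fluorescence read-out (CellTiter-Fluor) of viability in PXR-Luc HepG2 cells, multiplexed with the luciferase agonist read. Compounds in DMSO added after 5hr plating; 24hr total exposure at 37C, 5% CO2.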
# [12] = Caspase-3/7 induction in HepG2 cells by small molecules, qHTS assay (AID 1346978); also: nearly all actives have a fitted effect of over 15% in size
# How it was run: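 Wild-type HepG2 cells, 2,000/well, settled 5 hr at 37 C and 5% CO2, then compound-treated for 17 hr; caspase-3/7 activity read by luminescent Caspase-Glo 3/7 after 30 min at room temperature.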
# [13] = Caspase-3/7 induction in CHO-K1 cells by small molecules, qHTS cell viability counter screen (AID 1346979); also: nearly all actives have a fitted effect of over 35% in size
# How it was run: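 CHO-K1 wt, 1,500 cells/well; 5hr pre-incubation 37C/5% CO2; compound pin transfer (DMSO); 16hr exposure; CellTiter-Fluor added, 1hr, fluorescence read.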
# [14] = Caspase-3/7 induction in CHO-K1 cells by small molecules, qHTS assay (AID 1346980); also: nearly all actives have a fitted effect of over 15% in size
# How it was run: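 Wild-type CHO-K1 cells exposed to compounds for 17hr at 37 C, 5% CO2. Caspase-3/7 activity then measured by Caspase-Glo 3/7 luminescence after 30min at room temperature.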
# [15] = Caspase-3/7 induction in HepG2 cells by small molecules, qHTS cell viability counter screen (AID 1346981); also: series mostly up to about 92 µM; nearly all actives have a fitted effect of over 30% in size
# How it was run: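 CellTiter-Fluor fluorescence measured viability in the same wells used for Caspase-Glo 3/7. HepG2 (wild type) at 2,000 cells/well were pre-incubated 5 hr, dosed, and given reagent at 16 hr, with 1 hr further at 37C.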
# [16] = biological target: Nuclear receptor subfamily 1 group I member 2 (Homo sapiens) (UniProt O75469); assay: Human pregnane X receptor (PXR) small molecule agonists, qHTS assay (AID 1346982); also: nearly all actives have a fitted effect of over 35% in size; also: potency is read from the fitted curve at half-maximal effect
# How it was run: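 Agonist mode: luminescence from ONE-Glo after 24 h compound exposure at 37C in HepG2 cells carrying hPXR-responsive CYP3A4 luciferase, plated in charcoal-stripped serum medium 5 h beforehand.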
# [17] = biological target: Acetylcholinesterase (Homo sapiens) (UniProt P22303); assay: Acetylcholinesterase (AChE) small molecule antagonists: colormetric cell-based qHTS assay (AID 1347395; calls by dose curve; also: nearly all actives have a fitted effect of over 30% in size)
# How it was run: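 SH-SY5Y cells; cpd 30 min 37 C; + DTNB/acetylthiocholine, 90 min 37 C; colorimetric thiocholine read; qHTS.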
# [18] = biological target: Nuclear receptor subfamily 1 group I member 2 (Rattus norvegicus) (UniProt Q9R1A7); assay: Rat pregnane X receptor (rPXR) activation by small molecules, qHTS assay (AID 1346983); details: rPXR luciferase reporter cells, One-Glo luminescence, 24 h; max activation: stronger effect = higher value; also: nearly all actives have a fitted effect of over 20% in size
# How it was run: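 Cell-based rPXR activation assay: rPXR cells, 2,000 per well, rested 5hr at 37 C, then exposed to compounds in DMSO for 24 hr at 37 C. Luciferase activity read by One-Glo luminescence after 30 min at room temperature.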
# [19] = biological target: Nuclear receptor subfamily 1 group I member 2 (Homo sapiens) (UniProt O75469); assay: CYP3A4 induction through human pregnane X receptor (PXR) by small molecules, qHTS assay (AID 1346984); also: nearly all actives have a fitted effect of over 40% in size
# How it was run: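 Read-out is luminescence after One-Glo addition, following a 3 hr, 37C incubation with Luciferin-IPA CYP3A4 substrate (3uM final). Before that, compounds were on DPX-2 cells (HepG2 co-transfected with PXR element plus CYP3A4-promoter luciferase) for 24 hr at 37C.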
# [20] = biological target: Nuclear receptor subfamily 1 group I member 2 (Homo sapiens) (UniProt O75469); assay: Human pregnane X receptor (PXR) activation by small molecules, qHTS assay (AID 1346985); also: nearly all actives have a fitted effect of over 40% in size
# How it was run: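 DPX-2 cells (HepG2 co-transfected with a PXR response element and a CYP3A4-promoter luciferase construct) were seeded at 2,000 per well, rested 5 hr at 37C, then exposed to DMSO-dissolved compounds for 24 hr. Activation was read as luciferase luminescence.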
# Sequence of Progesterone receptor (Homo sapiens) (P06401 whole entry, looked up): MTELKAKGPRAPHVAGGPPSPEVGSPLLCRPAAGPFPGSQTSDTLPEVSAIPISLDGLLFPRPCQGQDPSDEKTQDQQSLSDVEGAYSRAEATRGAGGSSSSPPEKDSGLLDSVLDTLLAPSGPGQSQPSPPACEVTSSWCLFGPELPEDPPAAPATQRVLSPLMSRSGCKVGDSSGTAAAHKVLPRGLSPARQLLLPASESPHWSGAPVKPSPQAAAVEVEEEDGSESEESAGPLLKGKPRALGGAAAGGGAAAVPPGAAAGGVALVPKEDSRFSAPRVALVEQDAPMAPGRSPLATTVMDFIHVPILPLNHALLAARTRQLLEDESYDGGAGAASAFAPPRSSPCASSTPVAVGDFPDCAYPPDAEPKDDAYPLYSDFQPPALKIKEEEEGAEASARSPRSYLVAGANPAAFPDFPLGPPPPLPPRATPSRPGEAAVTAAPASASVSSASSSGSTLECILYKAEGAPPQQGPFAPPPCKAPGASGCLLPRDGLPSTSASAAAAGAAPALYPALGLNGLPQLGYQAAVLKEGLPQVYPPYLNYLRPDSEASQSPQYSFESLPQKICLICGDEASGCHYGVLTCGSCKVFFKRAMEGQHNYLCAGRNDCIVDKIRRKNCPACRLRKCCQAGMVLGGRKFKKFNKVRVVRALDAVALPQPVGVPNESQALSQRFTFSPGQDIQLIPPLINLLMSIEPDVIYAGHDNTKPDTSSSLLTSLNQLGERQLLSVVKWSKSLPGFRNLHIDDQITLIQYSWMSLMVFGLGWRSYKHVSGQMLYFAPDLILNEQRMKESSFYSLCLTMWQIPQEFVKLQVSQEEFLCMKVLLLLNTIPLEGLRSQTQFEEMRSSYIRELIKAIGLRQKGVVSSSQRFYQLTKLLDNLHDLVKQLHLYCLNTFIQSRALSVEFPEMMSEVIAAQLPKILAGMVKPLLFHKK
# Sequence of Thyrotropin-releasing hormone receptor (Homo sapiens) (P34981 whole entry, looked up): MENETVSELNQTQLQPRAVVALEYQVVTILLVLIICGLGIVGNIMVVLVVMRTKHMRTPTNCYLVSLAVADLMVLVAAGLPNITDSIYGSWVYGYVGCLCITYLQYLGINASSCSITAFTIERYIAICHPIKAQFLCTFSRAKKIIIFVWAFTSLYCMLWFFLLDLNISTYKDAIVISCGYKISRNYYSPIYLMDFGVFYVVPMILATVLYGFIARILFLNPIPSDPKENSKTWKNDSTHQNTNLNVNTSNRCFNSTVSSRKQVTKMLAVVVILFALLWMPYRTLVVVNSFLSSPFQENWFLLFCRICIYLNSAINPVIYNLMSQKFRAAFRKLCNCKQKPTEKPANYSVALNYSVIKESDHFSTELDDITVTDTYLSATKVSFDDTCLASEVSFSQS
# Sequence of Nuclear receptor subfamily 1 group I member 2 (Homo sapiens) (O75469 whole entry, looked up): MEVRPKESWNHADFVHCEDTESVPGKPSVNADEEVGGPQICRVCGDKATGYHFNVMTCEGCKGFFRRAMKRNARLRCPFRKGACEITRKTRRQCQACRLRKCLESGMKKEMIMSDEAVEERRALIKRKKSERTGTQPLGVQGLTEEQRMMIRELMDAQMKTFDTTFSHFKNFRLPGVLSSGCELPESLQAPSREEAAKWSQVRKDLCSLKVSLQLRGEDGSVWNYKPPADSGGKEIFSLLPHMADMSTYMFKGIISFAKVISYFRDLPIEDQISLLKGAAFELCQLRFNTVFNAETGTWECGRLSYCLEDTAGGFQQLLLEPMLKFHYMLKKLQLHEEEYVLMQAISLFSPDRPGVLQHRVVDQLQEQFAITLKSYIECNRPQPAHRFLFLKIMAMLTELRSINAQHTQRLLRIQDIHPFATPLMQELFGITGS
# Sequence of Acetylcholinesterase (Homo sapiens) (P22303 whole entry, looked up): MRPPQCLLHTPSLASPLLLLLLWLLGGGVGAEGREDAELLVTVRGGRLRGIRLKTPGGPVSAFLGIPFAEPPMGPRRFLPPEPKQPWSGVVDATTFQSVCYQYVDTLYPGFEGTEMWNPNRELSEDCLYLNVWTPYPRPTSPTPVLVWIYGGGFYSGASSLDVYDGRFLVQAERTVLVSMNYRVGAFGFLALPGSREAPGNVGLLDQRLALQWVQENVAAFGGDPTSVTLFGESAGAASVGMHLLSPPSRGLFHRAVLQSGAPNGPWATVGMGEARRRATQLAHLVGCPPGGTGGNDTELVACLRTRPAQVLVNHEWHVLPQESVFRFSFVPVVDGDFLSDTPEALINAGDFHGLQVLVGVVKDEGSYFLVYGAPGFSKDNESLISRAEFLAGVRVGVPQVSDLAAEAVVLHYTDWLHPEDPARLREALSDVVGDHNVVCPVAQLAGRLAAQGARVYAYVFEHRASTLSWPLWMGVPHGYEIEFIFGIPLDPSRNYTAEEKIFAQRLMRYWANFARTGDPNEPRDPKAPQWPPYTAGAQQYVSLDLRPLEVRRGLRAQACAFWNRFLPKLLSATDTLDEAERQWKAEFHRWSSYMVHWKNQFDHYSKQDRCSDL
# Sequence of Nuclear receptor subfamily 1 group I member 2 (Rattus norvegicus) (Q9R1A7 whole entry, looked up): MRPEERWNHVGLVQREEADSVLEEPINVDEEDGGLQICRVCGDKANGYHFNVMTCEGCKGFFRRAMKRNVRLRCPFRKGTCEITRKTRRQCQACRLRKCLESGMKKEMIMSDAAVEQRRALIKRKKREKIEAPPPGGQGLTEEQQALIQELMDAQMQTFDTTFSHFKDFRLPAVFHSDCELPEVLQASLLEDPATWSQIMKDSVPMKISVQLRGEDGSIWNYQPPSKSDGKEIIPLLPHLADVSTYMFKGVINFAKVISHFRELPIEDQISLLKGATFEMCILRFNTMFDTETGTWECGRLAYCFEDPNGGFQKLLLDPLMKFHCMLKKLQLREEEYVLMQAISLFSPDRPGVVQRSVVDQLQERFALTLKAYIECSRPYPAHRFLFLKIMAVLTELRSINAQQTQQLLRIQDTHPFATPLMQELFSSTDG
compound,measurement,setting,value
CCC(=O)c1ccccc1,Potency,[1],inactive
same,Potency,[2],inactive
same,Potency,[3],inactive
same,Potency,[4],inactive
same,Potency,[5],inactive
same,Potency,[6],inactive
same,outcome,[7],inactive
same,outcome,[8],inactive
same,outcome,[9],inactive
same,outcome,[10],inactive
same,Potency,[11],inactive
same,Potency,[12],inactive
same,Potency,[13],inactive
same,Potency,[14],inactive
same,Potency,[15],inactive
same,Potency,[16],inactive
same,Potency,[17],inactive
CCOP(=O)(N=C1SCCS1)OCC,Potency,[1],inactive
same,Potency,[2],inactive
same,Potency,[3],inactive
same,Potency,[4],inactive
same,Potency,[5],inactive
same,Potency,[6],inactive
same,outcome,[7],inactive
same,outcome,[8],inactive
same,outcome,[9],inactive
same,Potency,[11],inactive
same,Potency,[12],inactive
same,Potency,[13],inactive
same,Potency,[14],inactive
same,Potency,[15],inactive
same,Potency,[16],inactive
Cc1ncsc1CCCl,Potency,[1],inactive
same,Potency,[2],inactive
same,Potency,[3],inactive
same,Potency,[4],inactive
same,Potency,[5],inactive
same,Potency,[6],inactive
same,outcome,[7],inactive
same,outcome,[8],inactive
same,Potency,[11],inactive
same,Potency,[12],inactive
same,Potency,[14],inactive
same,Potency,[15],inactive
same,Potency,[16],inactive
same,max activation,[18],-0.969%
same,Potency,[19],inactive
same,Potency,[20],inactive
same,Potency,[17],inactive
N#CCNCC#N,Potency,[1],inactive
same,Potency,[2],inactive
same,Potency,[3],inactive
same,Potency,[4],inactive
same,Potency,[5],inactive
same,Potency,[6],inactive
same,outcome,[7],inactive
same,outcome,[8],inactive
same,outcome,[9],inactive
same,outcome,[10],inactive
same,Potency,[11],inactive
same,Potency,[12],inactive
same,Potency,[13],inactive
same,Potency,[14],inactive
same,Potency,[15],inactive
same,Potency,[16],inactive
same,Potency,[17],inactive
COC(=O)C1=CCCN(C)C1,Potency,[1],inactive
same,Potency,[2],inactive
same,Potency,[3],inactive
same,Potency,[4],inactive
same,Potency,[5],inactive
same,Potency,[6],inactive
same,outcome,[7],inactive
same,outcome,[8],inactive
same,Potency,[11],inactive
same,Potency,[12],inactive
same,Potency,[13],inactive
same,Potency,[14],inactive
same,Potency,[15],inactive
same,Potency,[16],inactive
same,Potency,[17],inactive
CN1CCC(O)(c2ccc(F)cc2)C(C(=O)c2ccc(F)cc2)C1 (configuration not stated),Potency,[1],inactive
same,Potency,[2],inactive
same,Potency,[3],inactive
same,Potency,[4],inactive
same,Potency,[5],inactive
same,Potency,[6],inactive
same,outcome,[7],inactive
same,outcome,[8],inactive
same,outcome,[9],inactive
same,outcome,[10],inactive
same,Potency,[12],inactive
same,Potency,[13],inactive
same,Potency,[14],inactive
same,Potency,[15],inactive
same,Potency,[16],13.3 µM (active)
same,max activation,[18],-0.751%
same,Potency,[19],inactive
same,Potency,[20],inactive
same,Potency,[17],inactive
CCCSC(=O)Cl,Potency,[1],inactive
same,Potency,[2],inactive
same,Potency,[3],inactive
same,Potency,[4],inactive
same,Potency,[5],inactive
same,Potency,[6],inactive
same,outcome,[7],inactive
same,outcome,[8],inactive
same,Potency,[12],inactive
same,Potency,[13],inactive
same,Potency,[14],inactive
same,Potency,[15],inactive
same,Potency,[16],inactive
same,Potency,[17],inactive
O=C1c2ccccc2C(=O)c2ccccc21,"activity change, negative = cytotoxicity",[1],2.11% [at 19 µM]
same,activation,[2],-0.0487% [at 19 µM]
same,"activity change, negative = inhibition",[3],12.9% [at 18.9 µM]
same,"activity change, negative = cytotoxicity",[4],9.36% [at 18.9 µM]
same,"activity change, negative = cytotoxicity",[5],2.43% [at 19 µM]
same,"viability change, negative = cytotoxic",[6],-2.72% [at 15.8 µM]
same,"activity change, negative = cytotoxicity",[7],-4.2% [at 15.8 µM]
same,activation,[8],-3.6% [at 15.8 µM]
same,"activity, negative = inhibition",[9],-1.2% [at 10.5 µM]
same,"activity change, negative = cytotoxicity",[11],8.57% [at 19 µM]
same,caspase activation,[12],-0.684% [at 19 µM]
same,"activity change, negative = cytotoxicity",[13],11.3% [at 19 µM]
same,caspase-3/7 activation,[14],2.01% [at 19 µM]
same,"activity change, negative = cytotoxicity",[15],8.77% [at 19 µM]
same,max activation,[18],7.01%
same,Potency,[19],inactive
same,Potency,[20],inactive
same,"activity, negative = inhibition",[17],-0.352% [at 23.6 µM]

# Source: PubChem BioAssay (Tox21)
